# PAFAH2 inh – PAFAH2 enzyme inhibitors, primary screen, biochemical, fluorescence polarization, human. Platelet-activating factor acetylhydrolase 2, cytoplasmic (Homo sapiens), Q99487. recombinant PAFAH2, FP-rhodamine activity probe. inhibition, % at 3.39 µM. 0.99% of 340,000 active;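 active = inhibition above the mean over all tested compounds plus 3 SD, cut at about 30% in these data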;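 note: inhibitors block probe labeling of enzyme so polarization drops; 0% = enzyme with DMSO and 100% = wells lacking PAFAH2 protein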
# PAFAH1B3 FP inh – PAFAH1B3 enzyme inhibitors, primary screen, biochemical, fluorescence polarization, human | inhibition, % at 3.39 µM | recombinant PAFAH1B3, FP-rhodamine probe | 0.28% of 340,000 active | AID 492972, 2010;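 active = inhibition above the screen-wide average of all tested compounds plus 3 SD, cut at about 25% in these data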;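 note: 0% = enzyme with DMSO only and 100% = wells lacking PAFAH1B3 protein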
# Target sequence (Q15102 whole entry, looked up): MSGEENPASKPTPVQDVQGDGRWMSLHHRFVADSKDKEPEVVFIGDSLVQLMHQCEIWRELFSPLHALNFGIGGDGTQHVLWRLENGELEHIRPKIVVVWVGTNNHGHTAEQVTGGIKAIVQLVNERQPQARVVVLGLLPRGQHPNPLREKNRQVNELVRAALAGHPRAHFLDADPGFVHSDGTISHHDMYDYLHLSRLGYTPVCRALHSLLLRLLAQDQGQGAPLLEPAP
# Fam108B counter – mouse Fam108B serine hydrolase inhibitors, primary screen, counter-screen for RBBP9 inhibitor project, biochemical, fluorescence polarization; recombinant Fam108B, FP-Rh probe fluorescence polarization; inhibition, % at 9.51 µM; 0.33% of 300,000 active; AID 1947, 2009;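 active = inhibition above the screen mean inhibition plus 3 SD, computed separately per campaign, cut at about 18% in these data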;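 note: inhibitors lower polarization as less probe binds the enzyme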
# PAFAH1B2 FP inh – PAFAH1B2 enzyme inhibitors, primary screen, biochemical, fluorescence polarization, human. recombinant PAFAH1B2, FP-rhodamine activity probe. Platelet-activating factor acetylhydrolase IB subunit alpha2 (Homo sapiens), P68402. 1.2% of 340,000 active. inhibition, % at 3.39 µM;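 active = inhibition above the mean of all tested compounds plus 3 SD, cut at about 24% in these data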;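 note: 0% = enzyme with DMSO and 100% = wells lacking PAFAH1B2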
# Target sequence (P68402 whole entry, looked up): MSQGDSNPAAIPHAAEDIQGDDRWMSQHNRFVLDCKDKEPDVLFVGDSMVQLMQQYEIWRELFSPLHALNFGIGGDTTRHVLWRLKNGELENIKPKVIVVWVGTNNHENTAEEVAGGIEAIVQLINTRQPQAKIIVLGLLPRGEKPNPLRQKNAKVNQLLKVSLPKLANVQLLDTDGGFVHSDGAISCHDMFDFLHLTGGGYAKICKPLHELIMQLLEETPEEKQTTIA
# PME-1 inh – PME-1 inhibitors via competitive probe labeling, primary screen, biochemical, fluorescence polarization, FP-Rh probe, HTS; Protein phosphatase methylesterase 1 (Homo sapiens), Q9Y570; recombinant PME-1; inhibition, % at 5.9 µM; 0.53% of 320,000 active; AID 2130, 2009;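 active = inhibition above the campaign mean of all compounds plus 3 SD, cut at about 26% in these data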;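 note: competitive labeling of PME-1 active site by serine hydrolase directed probe; 0% = PME-1 with DMSO and 100% = wells lacking PME-1 enzyme; inhibitors block probe labeling so polarization falls and inhibition rises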
# pPAFAH FP inh – pPAFAH enzyme inhibitors, primary screen, biochemical, fluorescence polarization, human | recombinant pPAFAH, FP-rhodamine probe fluorescence polarization | AID 463082, 2010 | inhibition, % at 3.39 µM | 1.5% of 330,000 active | Platelet-activating factor acetylhydrolase (Homo sapiens), Q13093;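 active = inhibition above the mean inhibition across the screen plus 3 SD, cut at about 25% in these data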;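 note: inhibitors block binding of the rhodamine activity-based probe so polarization drops; 0% = enzyme with DMSO and 100% = wells lacking pPAFAH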
# Starred values were filed as active, the others as inactive; . = no result shown. The list is not random: actives were taken first. Their share in the collection is about 2.8%.
SMILES,PAFAH2 inh,PAFAH1B3 FP inh,Fam108B counter,PAFAH1B2 FP inh,PME-1 inh,pPAFAH FP inh
CC(C)(CNC(=O)c1ccc(S(=O)(=O)Nc2cccc(C(F)(F)F)c2)cc1)N1CCOCC1,0,-4,.,2,7,8
O=C(C[C@H]1C[C@H](C(=O)N2CCCCC2)[C@@]2(CCc3ccccc3)c3[nH]c4ccc(Cl)cc4c3CCN2C1=O)NCc1cccc(C(F)(F)F)c1,-10,6,.,0,.,4
O=C(O)C(c1ccccc1)N1C(=O)/C(=C\c2ccc(-c3ccccc3Cl)o2)SC1=S (centres undefined),45*,2,5,8,1,63*
Cc1ccc(S(=O)(=O)NCC(=O)OCc2ccccc2Br)cc1,3,8,3,13,-5,13
COc1ccc(C(=O)C2CCCN(C(=O)c3cccs3)C2)cc1F (centres undefined),1,11,1,-2,4,-3
N/C(=N/OC(=O)c1ccccc1Cl)c1ncc([N+](=O)[O-])s1,18,11,-1,26*,7,13
O=[N+]([O-])c1ccccc1S(=O)(=O)NCCSc1ccccc1,12,7,2,29*,-1,1
O=C(NC1CCCC1)c1ccc2nc[nH]c2c1,6,1,2,-3,-2,8
CCOC(=O)Cn1c(=O)oc2cc(S(=O)(=O)Nc3c(C)cc(C)cc3C)ccc21,5,6,-1,-1,-3,25*
COc1ccc([C@@H]2CC=C(C(=O)O)[C@H](c3ccccc3)N2S(=O)(=O)c2ccc(C)cc2)cc1OC,0,7,-3,5,-4,-1
O=C(O)c1ccccc1NS(=O)(=O)c1ccc(N/N=C/c2ccc(O)c(O)c2)c([N+](=O)[O-])c1,72*,58*,.,59*,.,.
COc1ccc(CCNC(=O)c2cccc(NC(=O)CC3SC(N4CCCCC4)=NC3=O)c2)cc1OC (centres undefined),7,7,2,1,3,1
CC(C)(C)OC(=O)NCCCCC1=CC2=CC(=O)C(C)(OC(=O)c3cnc4ccccc4n3)C(=O)C2=CO1 (centres undefined),.,.,12,.,18,42*
COc1ccc(Cl)cc1N=Cc1c(O)cc(C)oc1=O,2,12,0,-1,-1,0
COc1ccc(/C=C/c2nnc(NC(=O)CSc3ccc(Cl)cc3)s2)cc1,-6,-7,-10,-21,-3,5
Cc1cc(OCC(=O)Nc2cccnc2)c2c(C)c(C)c(=O)oc2c1,-6,4,4,0,4,3
O=C(O)CCCC(=O)N1CCN(c2nc(-c3ccccc3Cl)c3cc(Br)ccc3n2)CC1,0,-2,2,1,1,28*
O=C1NC(=NCc2ccccc2)S/C1=C/c1ccc(O)cc1,19,7,-4,5,3,29*
COc1cccc2cc(C(=O)OCC(=O)NC3CCCC(C)C3C)c(=O)oc12 (centres undefined),19,10,.,5,.,4
Cc1cc(C)n(-c2ccc(C(=O)OCC(=O)Nc3ccc([N+](=O)[O-])cc3)cc2)n1,26,14,-5,4,-2,25*
CCC(=O)Nc1cc(C)c(NC(=O)C23CC4CC(CC(C4)C2)C3)cn1,5,-2,-4,32*,2,-2
CCN(Cc1ccccc1)C(=O)c1cc2cc(OC)c(OC)cc2[nH]1,1,2,0,5,-9,33*
COC(=O)c1scc(C)c1NS(=O)(=O)c1ccc(NC(C)=O)cc1,-2,-2,0,4,-1,2
COC(=O)C1=C(C)N(CCCC(=O)O)C(=O)NC1c1cc2c(cc1[N+](=O)[O-])OCO2 (centres undefined),12,8,7,6,-4,30*
COc1ccc(C(=O)c2sc(NC(C)C)nc2N)cc1OC,4,8,-4,3,-4,1
SMILES,PAFAH2 inh,PAFAH1B3 FP inh,Fam108B counter,PAFAH1B2 FP inh,PME-1 inh,pPAFAH FP inh
CC1CCN(S(=O)(=O)c2ccc(NC(=O)CSc3nnnn3C)cc2)CC1,-4,0,0,42*,12,2
CCOc1ccc(C(=O)NC(C)CCc2ccccc2)cc1 (centres undefined),5,16,-1,9,39*,0
O=C(O)c1ccc2oc(=O)c(S(=O)(=O)c3ccccc3)cc2c1,17,4,2,27*,-4,2
CC(=O)N1CCOc2ccc(S(=O)(=O)NCC3CCC(C(=O)Nc4ccc(C)cn4)CC3)cc21 (centres undefined),5,-1,0,-2,6,0
O=C(CN1CCN(S(=O)(=O)c2ccc(Br)cc2)CC1)N/N=C/c1ccco1,13,4,0,30*,-2,4
CC12CC3CC(C)(C1)CC(C(=O)NNC(=O)c1ccncc1)(C3)C2,8,12,-1,25*,5,3
COC(=O)c1cc(NS(=O)(=O)c2ccc(N3CCCCCC3)c([N+](=O)[O-])c2)cc(C(=O)OC)c1,6,4,6,33*,-10,9
N#Cc1c(NC(=O)CSc2ncnc3sccc23)oc(-c2ccco2)c1-c1ccco1,22,16,12,3,9,33*
Cc1cc(C(=O)OCC(=O)NCc2cccs2)ccc1[N+](=O)[O-],19,5,.,5,.,31*
CN(CC(=O)Nc1ccncc1)S(=O)(=O)c1ccc(Cl)cc1,-13,2,1,4,0,2
CC1CCN(S(=O)(=O)c2cccc(C(=O)NCc3cccs3)c2)CC1,5,0,-4,27*,-12,-2
CCOc1ccc(CCNC(=O)COC(=O)COc2ccc(Cl)cc2)cc1OCC,-4,7,-2,4,-10,26*
O=[N+]([O-])/C(Cl)=C(/NCCO)C(Cl)=C(Cl)Cl,1,14,.,3,.,.
COc1ccc(NC(=O)Nc2nnc(N3CCC(C)CC3)s2)cc1OC,6,1,2,10,20,2
O=C(Nc1ccc2c(c1)CCCN2C(=O)c1ccco1)c1cc([N+](=O)[O-])ccc1Cl,2,5,1,-1,-5,-1
COc1ccc(CCNC(=O)CC2SC(=NCCc3ccccc3)NC2=O)cc1OC (centres undefined),1,-6,-3,2,-4,0
CCn1cc(CN2CCCC(C(=O)Nc3ccc(-c4cscn4)cc3)C2)cn1 (centres undefined),11,2,-4,-7,-3,4
CC(C)C(=O)NC(c1ccccc1Cl)c1c(O)ccc2ccccc12 (centres undefined),10,10,5,3,12,-15

# Source: PubChem (The Scripps Research Institute Molecular Screening Center)
